Source: PubChem BioAssay
Tau fluor counter: counter-screen for tau fibril formation inhibitors. 280,000 compounds, 0.93% hits. Potency, µM (highest dose often 57.7 µM), for inactives: at the top dose activity change, negative = decrease. tau K18 P301L Alexa594 fluorescence, heparin fibrillization; also: potency is read from the fitted curve at half-maximal effect; nearly all actives have a fitted effect of over 55% in size
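Human K18 P301L tau (15 uM unlabeled plus 0.24 uM Alexa 594-labeled, final) in 100 mM sodium acetate pH 7 was mixed with compound and 20 uM heparin and incubated 6 hr at 37 C.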
Sfp PPTase inh: blocks B. subtilis Sfp PPTase activity | 310,000 compounds, 3.5% hits | Biochemical Sfp PPTase activity, qHTS | Potency, µM, for the others: largest response in the series, negative = inhibition, most hits filed as inhibitors | Q9F4F7 | AID 1490;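 also: the enzyme is Sfp with the accession as filed and its product quenches rhodamine fluorescence; potency is read from the fitted curve at half-maximal effect; 0% = enzyme reaction without inhibitor and -100% = no enzyme wells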
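Sfp 15 nM + cpd, 15 min RT; start w/ rhodamine-CoA 5 uM, BHQ-2-YbbR 12.5 uM (final); 50 mM Hepes pH 7.6, 10 mM MgCl2, 0.01% NP-40, 0.01% BSA; read 525/598 nm at 0 and 30 min.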
Tau fibril FP: blocks human tau fibril formation measured by polarization. P10636. K18 P301L tau heparin fibrillization, Alexa594 FP, 6 h. Potency, µM (doses to about 57.7 µM), for the others: at the highest dose activity, negative = inhibition, hits mostly inhibitors. 280,000 compounds, 0.39% hits. AID 1468; also: potency is read from the fitted curve at half-maximal effect; nearly all actives have a fitted effect of over 55% in size
Target sequence (P10636 561-689 P618L limits assumed): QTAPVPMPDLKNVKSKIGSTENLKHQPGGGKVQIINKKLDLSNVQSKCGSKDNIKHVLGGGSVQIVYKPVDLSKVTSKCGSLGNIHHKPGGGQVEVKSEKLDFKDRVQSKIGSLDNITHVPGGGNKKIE
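K18 P301L tau (15 uM unlabeled/0.24 uM Alexa 594-labeled, final) + compound + heparin 20 uM final; 100 mM NaOAc pH 7; 6 hr 37 C; ThT 30 uM final added, 1 hr RT; FP ex 555/em 632 nm.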
Tau fibril ThT: inhibitors of human tau fibril formation, thioflavin T binding | Potency, µM (highest dose often 57.4 µM), for the others: at the highest dose activity, negative = inhibition, actives largely listed as inhibitors | P10636 | recombinant tau K18 P301L (four-repeat tau fragment), heparin-induced fibrillization, ThT fluorescence | 270,000 compounds, 2.1% hits; also: potency is read from the fitted curve at half-maximal effect; nearly all actives have a fitted effect of over 55% in size
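Tau K18 P301L fragment (15 uM unlabeled plus 0.24 uM Alexa 594-labeled) in 100 mM sodium acetate pH 7 with compound, fibrillization induced by 20 uM heparin for 6 hr at 37 C. Thioflavin T (30 uM) added, fluorescence read after 1 hr (ex 450, em 510 nm).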
KDM4E inh: blocks human JMJD2E demethylase activity. B2RXH2. AID 2147. JMJD2E catalytic domain, FDH-coupled NADH fluorescence (FDH is formaldehyde dehydrogenase). 230,000 compounds, 1.6% hits. Potency, µM (titrated, usually from 57.1 µM), for the others: at the top dose activity change, negative = inhibition, hits mostly inhibitors; active = well fitted inhibition curve with a large enough effect, not every such curve was filed as active; inconclusive = small, poorly fitted or top-dose-only effect, or another doubt; inactive = no such curve, though single readings can be large or run the other way;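 also: potency is read from the fitted curve at half-maximal effect; 0% = wells with enzyme and -100% = buffer wells without enzyme; nearly all actives have a fitted effect of over 50% in size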
Target sequence (B2RXH2 1-337 limits assumed): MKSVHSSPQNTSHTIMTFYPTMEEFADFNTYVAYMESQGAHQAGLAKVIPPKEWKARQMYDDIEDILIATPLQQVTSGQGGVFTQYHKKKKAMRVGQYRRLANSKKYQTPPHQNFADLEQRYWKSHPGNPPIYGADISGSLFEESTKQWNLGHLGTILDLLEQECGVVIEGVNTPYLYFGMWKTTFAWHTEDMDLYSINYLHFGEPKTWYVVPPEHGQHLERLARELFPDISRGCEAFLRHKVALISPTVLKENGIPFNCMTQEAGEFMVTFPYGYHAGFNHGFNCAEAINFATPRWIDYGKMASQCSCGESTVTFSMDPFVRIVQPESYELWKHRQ
Coupling enz: coupling enzyme interference in Giardia aldolase counter-screen; coupling enzyme system counterscreen, AmpLite Red fluorescence; activity change, negative = inhibition, % at 58.2 µM, hits read low; 290,000 compounds, 0.67% hits; AID 2472; in the data active = activity change below about -30%
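First, compound is pin-transferred into glyceraldehyde-3-phosphate coupling-enzyme reagent at 57.5 uM final and held 10 min at RT. Next, substrate, coupling system and AmpLite Red are added. After 20 min RT, fluorescence (525/598 nm) is read.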
* marks the source's active call; other numbers are inactive results; ? = inconclusive; · = no result given; ! = not active in a repeat; [ ] = another dose, or the depositor's remark. Rows were chosen to be rich in hits. Some 5.3% of all compounds tested hit in one or more screens of this group. Unless noted, calls follow the shape of the dose curve; as a rule, active = well fitted curve in the direction sought with a large enough effect; inconclusive = small, poorly fitted or top-dose-only effect, or another doubt; inactive = no such curve, though single readings can be large; an effect the other way counts as inactive or inconclusive. Unless noted, % is scaled to controls: 0 for no effect and ±100 for the full control effect.

SMILES | Tau fluor counter | Sfp PPTase inh | Tau fibril FP | Tau fibril ThT | KDM4E inh | Coupling enz
Cc1ccc(-n2nc(CO)c(C(=O)NCc3cccnc3)n2)cc1C | -8% | · | -9% | -5% | · | ·
COc1cc2ncnc(Nc3cccc(Cl)c3)c2cc1OC | ? | 56µM*! | ? | ? | ? | 0
CNC[C@H](O)c1cccc(O)c1 | -14% | 12% | -4% | -11% | -10% | 1
O=C1CCCC(=O)N1c1ccc(N2CCN(c3ccccc3)CC2)c([N+](=O)[O-])c1 | -6% | -12% | 3% | ? | 2% | 1
O=[N+]([O-])c1cc(Cl)ccc1N1CCN(c2ccccc2O)CC1 | 16µM*[quencher] | 2% | 15% | 14µM* | -24% | 3
CSc1ccc(C(=O)C2CCCN(C(=O)c3ccsc3)C2)cc1 (centres undefined) | -9% | 5% | 8% | -15% | 2% | 4
O=C(CNc1ccccc1)c1ccc([N+](=O)[O-])cc1 | ? | 50µM* | ? | 14µM* | -8% | 1
CCN(CC)CCn1c(-c2ccccc2)nc2c(NC3CCCCC3)nc(C)nc21 | -9% | 16% | 7% | -9% | ? | 4
CSc1cccc(NC(=O)C2CCN(S(=O)(=O)c3ccc4[nH]c5c(c4c3)CCCCC5)CC2)c1 | ? | · | -5% | 6% | · | ·
CC(C)C(C(=O)O)N1C(=O)/C(=C/c2ccc(Br)cc2)SC1=S (centres undefined) | · | ? | · | · | · | 10
CC1=NN(C(N)=S)C(=O)C1N=Nc1ccccc1C(=O)O (centres undefined) | · | 10% | · | · | · | 1
COc1ccccc1Nc1nc(-c2c(C)nc3ncccn23)cs1 | ? | ? | 0% | ? | 16µM* | -2
CSc1nc(-c2ccc(C)cc2)nc(N)c1C#N | -8% | 17% | -10% | -5% | -2% | 0
Cc1cc[n+](-c2[nH]c(=O)sc2/C=N/N=C(\[O-])CCn2c3ccccc3c3ccccc32)cc1 | ? | -12% | ? | 28µM* | -16% | 2
COCCCNc1oc(-c2ccc(COc3ccc(Cl)cc3)o2)nc1C#N | 11µM*[quencher] | · | ? | ? | · | ·
CCc1ccc(NC(=O)c2sc3nc(C)c(Cl)c(C)c3c2NC(=O)c2ccccc2)cc1 | 3% | · | -3% | 1% | · | ·
COc1cc(C(CC(=O)Nc2ccc(Br)cn2)N2Cc3ccccc3C2=O)cc(OC)c1OC (centres undefined) | -2% | · | -5% | 12% | · | ·
COc1ccc2c(Cl)c(C(=O)N/N=C/c3c(C)[nH]c4ccccc34)sc2c1 | 11µM*[quencher] | ? | 8% | 4.5µM* | ? | 0
COc1ccc(NC(=O)N2c3ccc(OC)cc3C(C)=CC2(C)C)cc1 | ? | 20µM* | ? | 32µM* | ? | -36*
Cc1cccc(OCC(=O)NCC(=O)N/N=C/c2ccccc2)c1 | · | 22% | · | · | · | -19
Cc1ccc(NC(=O)CN2C(=O)N/C(=C/c3ccc(C)o3)C2=O)cc1 | -13% | 10µM* | ? | ? | ? | -3
CC[C@H](C)[C@H](NC(=O)[C@H](CO)NC(=O)[C@H](CC(C)C)NC(=O)[C@H](CO)NC(=O)[C@@H]1CCCN1C(=O)[C@H](CC(N)=O)NC(=O)[C@@H](N)CC(=O)O)C(=O)N[C@@H](CC(=O)O)C(=O)N[C@@H](CC(C)C)C(=O)N[C@H](C(=O)N[C@@H](Cc1ccccc1)C(=O)N[C@@H](Cc1cnc[nH]1)C(=O)N[C@@H](CC(C)C)C(=O)N[C@@H](CC(C)C)C(=O)N[C@@H](CCCNC(=N)N)C(=O)N[C@H](C(=O)N[C@@H](CC(C)C)C(=O)N[C@@H](CC(C)C)C(=O)N[C@@H](CCC(=O)O)C(=O)N[C@@H](CC(C)C)C(=O)N[C@@H](C)C(=O)N[C@@H](CCCNC(=N)N)C(=O)N[C@H](C(=O)N[C@@H](CCC(N)=O)C(=O)N[C@@H](CO)C(=O)N[C@@H](CCC(N)=O)C(=O)N[C@@H](CCCNC(=N)N)C(=O)N[C@@H](CCC(=O)O)C(=O)N[C@@H](CCCNC(=N)N)C(=O)N[C@@H](C)C(=O)N[C@@H](CCC(=O)O)C(=O)N[C@@H](CCC(N)=O)C(=O)N[C@@H](CC(N)=O)C(=O)N[C@@H](CCCNC(=N)N)C(=O)N[C@H](C(=O)N[C@H](C(=O)N[C@@H](Cc1ccccc1)C(=O)N[C@@H](CC(=O)O)C(=O)N[C@@H](CO)C(=O)N[C@H](C(N)=O)C(C)C)[C@@H](C)CC)[C@@H](C)CC)[C@@H](C)O)[C@@H](C)O)[C@@H](C)O | · | -1% | · | · | · | -2
CCCSc1nnc(NC(=O)c2sc3nc(-c4cccs4)ccc3c2N)s1 | ? | -21% | -4% | 7.9µM* | ? | 0
CC1=NN(C(N)=S)C(=O)C1N=Nc1cccc(C(=O)O)c1 (centres undefined) | · | 45µM* | · | · | · | 2
CCCc1cc(=O)[nH]c(SCC(=O)Nc2ccc([N+](=O)[O-])cc2C#N)n1 | ? | 11% | 5% | 14µM* | 6% | 3
SMILES | Tau fluor counter | Sfp PPTase inh | Tau fibril FP | Tau fibril ThT | KDM4E inh | Coupling enz
CCCN1CCC(=O)N(C(CSc2ccc(OC)cc2)c2ccccc2)CC1 (centres undefined) | · | -13% | · | · | · | -1
O=c1c2cccc3c2c(nn1-c1ccccc1)-c1ccccc1-3 | -10% | -5% | -5% | -7% | -2% | -2
COc1ccc2c(c1)C(=O)[C@@H](OC(=O)Nc1ccc(C)c(Br)c1)[C@H](c1ccc(OC)c(Br)c1)O2 | -14% | -6% | -6% | -7% | ? | 0
CCOc1ccc(NC(=O)Cn2cnc3sc(C)c(S(=O)(=O)N4CCN(c5ccccc5OC)CC4)c3c2=O)cc1 | ? | · | 9% | ? | · | ·
Cc1ccc(NC(=S)N(CCN(C)C)Cc2cccs2)c(C)c1 | -9% | 32µM* | 8% | -8% | 3% | -1
CCOC(CNC(=O)c1ccc(N2CCc3ccccc32)c([N+](=O)[O-])c1)OCC | ? | 3% | ? | 13µM* | 4% | -7
COc1cc2nc(SCc3cccc(Cl)c3)n3nc(CCn4nc(C)cc4C)nc3c2cc1OC | -1% | · | 4% | 1% | · | ·
Cc1ccc(Oc2nc(CN3CCOCC3)nc3sc4c(c23)CCC(C)C4)cc1C (centres undefined) | -1% | 40µM* | -10% | -14% | -3% | -1
O=[N+]([O-])c1ccc(NC(=S)N2CCN(c3ccc(F)cc3)CC2)cc1 | ? | -7% | 0% | ? | 13% | 1
C=CCn1c(SCC(=O)NC2CCCC2)nc2scc(-c3ccco3)c2c1=O | -19% | 10µM* | ? | 28µM* | ? | 0
Cc1sc2nc(CSCC(=O)Nc3ccccc3C#N)[nH]c(=O)c2c1C | -9% | 79µM* | 0% | ? | -1% | 0
COc1cccc(-c2nnc3n2N=C(c2c(OC)cccc2OC)CS3)c1OC | · | 4% | · | · | · | 4
CC(C)=NO[C@@H](C)c1cn([C@H](CO)Cc2ccccc2)nn1 | 0%[11.6 µM] | 6% | 6%[11.6 µM] | 0%[11.5 µM] | · | 2
c1ccc2c(c1)OCC(c1nnc3sc(-c4cnccn4)nn13)O2 (centres undefined) | -11% | 20µM* | -9% | ? | -4% | -4
CCOC(=O)N/N=C1/C[C@@H](O)[C@@H](O)[C@@H]2[C@@H]3C(=O)N(Cc4ccc5c(c4)OCO5)C(=O)[C@H]3CC[C@@H]12 | -8%[11.6 µM] | 4% | -1%[11.6 µM] | -4%[11.5 µM] | · | 2
N=C1/C(=C\c2ccc(-c3cc(Cl)cc(Cl)c3)o2)C(=O)N=C2SC=C(c3ccccc3)N12 | -25% | -5% | 5% | 4µM* | 6% | -1
CCOC(=O)c1c(NC(C)=O)c2c3c(sc2n1Cc1nc(-c2ccccc2Cl)oc1C)CCCC3 | -7% | · | -5% | -7% | · | ·
CCN1CCN(C(c2ccc(SC)cc2)c2c(O)cc(C)n(CCOC)c2=O)CC1 (centres undefined) | 3% | · | ? | -9% | · | ·
CCOc1ccc(NC(=O)c2c(C)nn(-c3ccc(F)cc3)c2-n2cccc2)cc1 | 0% | · | 1% | 5% | · | ·
CN(C)c1ccc(N=Nc2ccc(C(=O)O)cc2)cc1 | · | 79µM* | · | · | · | 0
CC(=O)Oc1c(C)cc(O)c2ccccc12 | ? | 11% | ? | 25µM* | ? | -32*
COCCSc1ccccc1C(=O)NCCc1ccccc1 | -2% | 56µM* | -6% | -3% | 6% | 0
CCCCNC(=S)N1CCN(C)CC1 | 6% | 10µM* | 14% | 0% | 8.9µM* | 2
CN(C)c1ccc(/C=C2/NC(=O)NC2=O)cc1 | -12% | 10% | 5% | ? | -11% | -5
